Data: PubChem BioAssay AID652039 (The Scripps Research Institute Molecular Screening Center, 2013)
The campaign covered roughly 370,000 compounds. About 3,300 (0.89%) were called active.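 The calls were made as follows: active = activation above the mean of all tested compounds plus 3 SD, computed per campaign excluding outliers beyond control limits (cut at about 13% in these data); inactive = the rest.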 For the sample, actives were picked, then their nearest neighbours and some compounds at random.

Each molecule was assayed against Kallikrein-7 (Homo sapiens) (UniProt P49862) (assay: activation of human kallikrein-7 proenzyme – biochemical, fluorescence intensity, primary screen (AID 652039)). Details: purified proKLK7, EDANS-DABCYL substrate fluorescence; at 7 µM; stronger effect = higher value; 100% is mature enzyme control, 0% vehicle.
Kallikrein-7 (Homo sapiens), sequence (P49862 whole entry, looked up): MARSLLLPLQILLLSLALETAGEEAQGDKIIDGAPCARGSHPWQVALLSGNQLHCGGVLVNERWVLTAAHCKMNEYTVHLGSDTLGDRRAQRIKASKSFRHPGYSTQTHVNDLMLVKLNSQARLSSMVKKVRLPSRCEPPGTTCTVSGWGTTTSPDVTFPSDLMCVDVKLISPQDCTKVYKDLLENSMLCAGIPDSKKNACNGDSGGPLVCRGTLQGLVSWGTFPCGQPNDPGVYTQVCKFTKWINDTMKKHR
With `COC(=O)[C@]12C[C@H](CC(=O)NCC34CC5CC(CC(C5)C3)C4)C(=O)N(Cc3ccc(Cl)cc3Cl)C1=C[C@H](COCc1ccccc1)O[C@@H]2C` the activation was -0.26% (inactive). In the case of `COC(=O)C[C@H]1CC[C@H]2[C@H](COc3ccc(NC(=O)C4CC4)cc3C(=O)N2C)O1`, the activation is reported as -0.05% (inactive). For `COc1cc2c(cc1OC)C(C(C)C)=NC(C)(C)C2`, the activation was 85.2% (active). With `CC(OC(=O)c1ccccc1NCCO)C(=O)Nc1ccnn1C(C)C` (configuration not stated) the activation was 32.9% (active). For `CC(=O)Nc1nc2ncccn2c1-c1ccc(C(F)(F)F)cc1`, the activation was 17.7% (active). `CCN(CC)C(=O)CC[C@@H]1CC[C@]2(CCCN(S(=O)(=O)C3CCCCC3)C2)O1` was tested, and the activation was -0.08% (inactive). In the case of `COc1cccc(OCc2cc(/C=N/NC(=O)c3nc(Cl)c(Cl)c(N)c3Cl)ccc2OC)c1`, the activation is reported as 48.2% (active). In the case of `CCN(C(=O)[C@@H](C1CC1)[C@@H](O)c1ccc2ccccc2c1)c1ccccc1`, the activation is reported as 0.13% (inactive). With `CN1CCCc2cc(C#N)c(=O)[nH]c21` the activation was 60% (active). `CC(=O)OC12CCCN(C1)/C(=C/c1ccncc1)C2` (configuration not stated) was tested, and the activation was 0.51% (inactive). With `CCCCCCN1CCS(=O)(=O)N(Cc2ccc(C(F)(F)F)cc2)C(C(=O)OC)C1` (configuration not stated) the activation was 0.5% (inactive). `COc1ccc(-c2cc(C(=O)n3cnc4ccccc43)c3ccccc3n2)cc1` was tested, and the activation was 20.8% (active). For `COc1ccc(C2CC(c3cccs3)Nc3nnnn32)cc1` (configuration not stated), the activation was 0.65% (inactive). `CC(C)(C)OC(=O)NCc1cc(F)ccc1/C=C/S(=O)(=O)NCCc1ccccc1` was tested, and the activation was 0.29% (inactive). For `CCC(c1ccc(NC(=O)OC(C)(C)C)cc1)c1cc(OC)cc(OC)c1` (configuration not stated), the activation was 1.16% (inactive). For `COc1ccc(S(=O)(=O)n2cnc3ccccc32)c(C)c1`, the activation was -0.43% (inactive). For `Cc1cc(N2CCN(C)CC2)nc2ccc(NC(=S)N3CCOCC3)cc12`, the activation was 7.61% (inactive). `COc1ccc(CN2C/C(=C/c3ccccc3)N3C(=O)C[C@@H](c4ccccc4)N=C23)c(OC)c1` was tested, and the activation was -0.63% (inactive). In the case of `O=S1(=O)c2c(cccc2N2CCSCC2)Oc2ccccc2CN1Cc1cn(Cc2ccc(F)cc2)nn1`, the activation is reported as -2.26% (inactive). With `CCCC[C@H]1C2CC(OC(=O)NCc3ccccc3)C(C2)[C@H]2CCCCN21` (some centres not stated) the activation was 0.07% (inactive). `Cc1cccc(OCCNC(=O)CSc2ccc(C(F)(F)F)cc2[N+](=O)[O-])c1` was tested, and the activation was 0.55% (inactive). With `COc1ccccc1CCNC(=O)C1CCN(c2nc(C)cc(C)n2)CC1` the activation was -0.66% (inactive). With `C=C(C)C#CC(Cc1ccccc1)NCC1CC1` (configuration not stated) the activation was 0.49% (inactive). With `Cc1ccccc1CS(=O)(=O)Cc1ccc(C(=O)Nc2ccc(Cl)cc2)o1` the activation was 3.6% (inactive). `CC(=O)Nc1cc(-c2ccccc2F)cn2c(-c3cccc(C(F)(F)F)c3)cnc12` was tested, and the activation was -0.51% (inactive). In the case of `Cc1ccc(-n2c(SCC(=O)Nc3ccc(S(=O)(=O)Nc4nccs4)cc3)nnc2-c2cccnc2)cc1`, the activation is reported as 0.82% (inactive). For `CC1C/C(=N/NC(=O)c2cccs2)CC(C)(C)C1` (configuration not stated), the activation was 0.16% (inactive). For `O=S1(=O)c2ccc(Br)cc2OC[C@@H](Cc2ccccc2)N1Cc1cn(Cc2ccco2)nn1`, the activation was 0.26% (inactive). With `CCOC(=O)C(=O)N(Cc1ccccc1)c1ccccc1C(=O)Nc1cc(OC)ccc1OC` the activation was 0.42% (inactive). In the case of `Cc1ccc(-n2c(COc3ccccc3)nnc2SCC(=O)Nc2ccc3c(c2)OCCO3)cc1`, the activation is reported as 0.98% (inactive). `Nn1c(SCC(=O)Nc2ccc(S(N)(=O)=O)cc2)nnc1-c1n[nH]c2c1CCC2` was tested, and the activation was -0.51% (inactive). With `CCOC(=O)C1CCCN(C(=O)c2cccc(S(=O)(=O)N3CCOCC3)c2)C1` (configuration not stated) the activation was -0.32% (inactive). `CC1(C)CC(=O)c2cc(OCC(=O)NCC3CCCO3)ccc2O1` (configuration not stated) was tested, and the activation was 54.2% (active). `CN(C)Cc1c(O)ccc2occ(C(O)c3ccccc3)c12` (configuration not stated) was tested, and the activation was -0.59% (inactive). For `Cc1ccc(C2Nc3ccccc3C(=O)N2CCN2CCNC2=O)cc1` (configuration not stated), the activation was 39.3% (active). With `O=C(NC1CCC1)c1ccc(C#CC2CC2)cn1` the activation was 0.73% (inactive). `O=C(C1CCCN1S(=O)(=O)c1ccccc1)N1CCc2ccccc2C1` (configuration not stated) was tested, and the activation was -0.08% (inactive). With `Cc1ccc(CN2CCCCC(NC(=O)C3CCCCC3)C2=O)cc1` (configuration not stated) the activation was -0.03% (inactive). For `CC(C)N1CCCCC(NC(=O)C(C)(C)C)C1=O` (configuration not stated), the activation was -0.28% (inactive). In the case of `CN1c2ccccc2-c2nc3ccccc3n2C1c1ccco1` (configuration not stated), the activation is reported as 35.6% (active). In the case of `O=C(/C=C/c1ccc2c(c1)OCCO2)c1ccc(O)cc1`, the activation is reported as 17.6% (active). `Cc1ccccc1CN1CCCCC(NC(=O)Nc2ccccc2F)C1=O` (configuration not stated) was tested, and the activation was 0.62% (inactive). For `COCC(=O)Nc1nnc(COc2ccccc2)s1`, the activation was 20.2% (active). For `CNc1nc(SC)nc(N(C#N)CC(=O)OC)n1`, the activation was -0.23% (inactive). `O=C(Nc1nc2ccc(Cl)cc2s1)c1cc(-c2ccc(Cl)cc2)nc2ccccc12` was tested, and the activation was 0.7% (inactive). In the case of `Cc1cc(N2CCOCC2)nc2ccc(NC(=S)N3CCN(Cc4ccccc4)CC3)cc12`, the activation is reported as 16.8% (active). In the case of `CCCCN(CCCC)CC(O)Cn1c2ccccc2c(=O)c2ccccc21` (configuration not stated), the activation is reported as 22.1% (active). For `NC(N)=Nc1nc(-c2ccccc2)c2cc(Cl)ccc2n1`, the activation was 14.3% (active). In the case of `COc1nc(N=C(N)N)nc2c(C)cccc12`, the activation is reported as 22.7% (active). For `Cc1cc(C(=O)OCC(=O)Nc2nccs2)c2ccccc2n1`, the activation was -2.12% (inactive). With `C[C@@H](NC(=O)c1ccccc1OCC(=O)Nc1ccc(I)cc1)C(=O)N(C)Cc1ccccc1` the activation was -0.35% (inactive). `N#Cc1ccc(OC[C@@H](O)CN2CCC(C(O)(c3ccccc3)c3ccccc3)CC2)c(F)c1` was tested, and the activation was 0.5% (inactive). In the case of `COC(=O)C[C@@H]1CC[C@@H]2[C@@H](COc3ccc(NC(=O)Nc4ccc(F)c(F)c4)cc3C(=O)N2C)O1`, the activation is reported as 0.06% (inactive). With `COc1cccc(-c2nc3n(n2)C(c2ccccc2Cl)C(C(N)=O)=C(C)N3)c1` (configuration not stated) the activation was 0.67% (inactive). In the case of `COc1cc2c(cc1OC)C(Nc1ccc(S(N)(=O)=O)cc1)=NC(C)(C)C2`, the activation is reported as 0.68% (inactive). For `COC(=O)[C@H](C(C)C)N(CCCc1cn(Cc2ccccc2)nn1)S(=O)(=O)c1ccc(F)cc1Br`, the activation was -0.13% (inactive). With `COc1ccc2c(c1)CCc1c(C(=O)N3CCCC3)noc1-2` the activation was 0.01% (inactive). For `CCOC(=O)[C@]12CCCC=C1N(CCCOC)C(=O)[C@@H]2CC(=O)N1CCOCC1`, the activation was 0.35% (inactive). For `CCc1nnc(NC(=O)CSc2nc3ccccc3c(=O)n2CCCOC)s1`, the activation was 0.09% (inactive). For `CCOC(=O)CSc1nc2c(c(=O)n(Cc3ccccc3Cl)c(=O)n2C)n1C`, the activation was -0.44% (inactive). With `Cc1cc(C(=O)OCC(=O)N2C(C)CCCC2C)c2ccccc2n1` (configuration not stated) the activation was -1.23% (inactive). For `N#CCC[C@H]1CC[C@]2(CCCN(Cc3ccc(Cl)cc3)C2)O1`, the activation was 0.36% (inactive). `CN(C)CC(=O)N[C@@H]1C[C@@H]2O[C@H](CO)CC[C@@H]2O[C@@H]1CCc1ccc(C#Cc2ccccc2)cc1` was tested, and the activation was 0.21% (inactive). `O=C(NCCc1c[nH]c2ccccc12)OCc1cn(-c2c(F)cccc2F)nn1` was tested, and the activation was 0.33% (inactive). `Cc1ccc(S(=O)(=O)Nc2ccc(F)c(S(=O)(=O)N3CCOCC3)c2)cc1` was tested, and the activation was -0.78% (inactive). For `Cc1ccc(-c2nn(-c3ccccc3)cc2/C=C/C(=O)Nc2cccc(S(N)(=O)=O)c2)cc1`, the activation was 302% (active). With `O=C(NCc1ccco1)c1cnn2c(C(F)(F)F)cc(-c3ccco3)nc12` the activation was 0.06% (inactive). In the case of `Cc1ccc(-n2c(SCC(=O)Nc3cccc4ccccc34)nnc2-c2ccccn2)cc1`, the activation is reported as -0.1% (inactive). `CN1C[C@]2(C=C3CCCCC3n3c(=O)n(-c4ccccc4)c(=O)n32)N=C1NC(=O)c1ccccc1` (some centres not stated) was tested, and the activation was 0.02% (inactive). With `COC(=O)Cc1nc2c(N)nc(N)nc2[nH]c1=O` the activation was 29.9% (active). For `CCC(C)[C@@H](C(=O)OC)N(CCc1cn(Cc2ccccc2)nn1)S(=O)(=O)c1ccccc1Br` (some centres not stated), the activation was 0.31% (inactive). For `O=C(Oc1c(-c2ccco2)oc2ccccc2c1=O)c1cccnc1`, the activation was 18.9% (active). For `Cc1ccc(OCC(=O)Nc2ccc3oc(=O)ccc3c2)cc1C`, the activation was 0.37% (inactive). `COC(=O)C1=C(C)OC(N)=C(C#N)C1c1cc(OC)ccc1OC` (configuration not stated) was tested, and the activation was 30.7% (active). For `COC(=O)[C@@]12CCCCC=C1N(CCc1ccc(Cl)cc1)C(=O)[C@H]2CC(=O)NCc1ccc(OC)c(OC)c1`, the activation was -0.01% (inactive). For `COc1ccc(-c2onc(C)c2-c2ccc3c(c2)OCCO3)c(O)c1`, the activation was -0.06% (inactive). With `C=C(C)C1CC23C(=O)C4(C(=O)c5ccccc5)C[C@@]5(C)CCC(CC2C1(C)C)(C4=O)C35OC` (some centres not stated) the activation was -0.91% (inactive). For `COc1ccc(-n2c(COc3ccc(C)cc3)nnc2SCC(=O)Nc2ccc(Oc3ccccc3)cc2)cc1`, the activation was -0.88% (inactive). For `COC(=O)[C@]12C[C@H](CC(=O)NCc3cccc4ccccc34)C(=O)N(CCc3ccc(OC)c(OC)c3)C1=C[C@H](C1CCCC1)O[C@@H]2C`, the activation was 0.51% (inactive). In the case of `O=C(CSc1nnc(-c2ccccn2)n1-c1ccc(Cl)cc1)Nc1ccccc1-c1ccccc1`, the activation is reported as 0.1% (inactive). With `COC(=O)c1cc(S(=O)(=O)N2CCN(C(=O)C3CCCO3)CC2)cn1C` (configuration not stated) the activation was -0.37% (inactive). `COc1ccc2c(c1)CN1CN(CCc3ccccc3)S(=O)(=O)CC21` (configuration not stated) was tested, and the activation was -0.32% (inactive). For `Cc1nc(N2CCOCC2)nc2c1CCCC2`, the activation was 0.32% (inactive). For `Cc1nc2ccc(N)nc2nc1C`, the activation was 55.8% (active). For `COC(=O)C1CN(Cc2ccc(F)cc2)CCS(=O)(=O)N1Cc1ccc(Cl)cc1` (configuration not stated), the activation was -0.13% (inactive). With `Cc1ccc(C(=O)C2CCN(CC(=O)NCCC(C)C)CC2)cc1` the activation was 1.04% (inactive). `CC(CCN1CCC(C(O)(c2ccccc2)c2ccccc2)CC1)Oc1ccc(C(F)(F)F)cc1` (configuration not stated) was tested, and the activation was -0.17% (inactive). For `COC(=O)C1CN(CC(C)C)CCS(=O)(=O)N1Cc1ccc(F)cc1` (configuration not stated), the activation was 0.05% (inactive). For `COc1ccc(C#CCNCc2ccc(OC)cc2OC)cc1`, the activation was 0.52% (inactive). For `CCn1c(SCC(C)=O)nc2sc3c(c2c1=O)CCCC3`, the activation was 0.36% (inactive). With `CN(CCO)c1cccc2c1S(=O)(=O)N(Cc1cn(Cc3ccc(C(F)(F)F)cc3)nn1)Cc1ccccc1O2` the activation was 1.21% (inactive). With `CC1CCN(c2ccc(C(=O)O)cc2NS(=O)(=O)c2ccc(Br)s2)CC1` the activation was 0.65% (inactive).
